Laboratory results: PubChem BioAssay (Tox21)
Active and inactive are the calls of the source. Where a call stands in place of a potency, no number is given. The call rests on the fitted dose curve; in most records, active means well fitted activation curve with a large enough effect in the repeat runs; inconclusive means weak or mixed curves; inactive means flat fitted curve, though single readings scatter.

Assay: A CellTox Green Cytotoxicity Assay to monitor cytotoxicity in HepG2 cells - 0 hour (AID 1224882); further: nearly all actives have a fitted effect of over 35% in size
Details: CellTox Green fluorescence; series mostly up to 76.8 µM
Excerpt: National Center for Advancing Translational Sciences [NCATS]
NIH Chemical Genomics Center [NCGC]
U.S. Environmental Protection Agency [EPA]
National Institutes of Environmental Health Sciences [NIEHS]
National Toxicology Program [NTP]
Cell-based models are critical for drug discovery. Determining the natural cytotoxic effects resulting from test compounds is an essential research activity. A CellTox Green Cytotoxicity Assay to monitor cytotoxicity in real time of continues cell culture during 40 hours of the compound treatment was used to screen Tox21 10K library compounds in HepG2 cells. CellTox Green Cytotoxicity Assay is a nonlytic, homogeneous, biofluorescent method to measure cytotoxicity in cell culture after experimental manipulation. The assay system uses a proprietary asymmetric cyanine dye that is excluded from viable cells but preferentially stains the dead cell's DNA. […] Viable cells produce no appreciable increases in fluorescence. Therefore, the fluorescence signal produced by the binding interaction with dead cell DNA is proportional to cytotoxicity.
The mixture of HepG2 cell suspension and reagents were dispensed at 600cells/6 ul/well in 1536-well tissue culture treated black solid bottom plates using a Multidrop dispenser. After the assay plates were incubated at a 37 C/5% CO2 incubator for 5 hours, 23 nL of compounds dissolved in DMSO, positive and negative controls was transferred to the assay plate by a pintool work station. The plates were incubated at 37 C for 40 hours. The fluorescence intensity were measured at 0h, 8h, 16h, 24h, 32h and 40h time points using ViewLux plate reader during compound treatment.
In the case of `Cc1ccncc1`, the Potency is reported as “inactive”.
In the case of `Cc1ccccc1Cl`, the Potency is reported as “inactive”.
With `OCC(CO)(CO)CO` the Potency was “inactive”.
For `C=C(C)CC(C)(C)C`, the Potency was “inactive”.
With `O=C(O)Cc1c[nH]c2ccccc12` the Potency was “inactive”.
In the case of `COC(=O)OC`, the Potency is reported as “inactive”.
With `CCCCCNCCCCC` the Potency was “inactive”.
With `CC1=CC(=O)CC(C)(C)C1` the Potency was “inactive”.
With `Clc1cccc(Cl)c1NC1=NCCN1` the Potency was “inactive”.
With `CC(=O)OCc1ccc2c(c1)OCO2` the Potency was “inactive”.
In the case of `C=CC(=O)NCOCCCC`, the Potency is reported as “inactive”.
With `CCCOCC(C)O` (stereo not given) the Potency was “inactive”.
With `COc1ccc2cc3[n+](cc2c1OC)CCc1cc2c(cc1-3)OCO2` the Potency was “inactive”.
In the case of `COc1cc(NC(=O)CC(C)=O)c(OC)cc1Cl`, the Potency is reported as “inactive”.
In the case of `CCCCCCCCCCCC(=O)N(C)CC(=O)O`, the Potency is reported as “inactive”.
With `CC(=O)c1nccs1` the Potency was “inactive”.
With `N#CCC(=O)O` the Potency was “inactive”.
With `CC(=O)OC/C=C(\C)CCC=C(C)C` the Potency was “inactive”.
In the case of `CCCCC(=O)O`, the Potency is reported as “inactive”.
In the case of `COc1c(Cl)ccc(Cl)c1C(=O)O`, the Potency is reported as “inactive”.
For `NC(N)=S`, the Potency was “inactive”.
In the case of `C=C(CC(=O)O)C(=O)O`, the Potency is reported as “inactive”.
With `CC/C(C)=N/O` the Potency was “inactive”.
With `CCCN(CCC)C(=O)SCC` the Potency was “inactive”.
In the case of `Cc1cccc(C)c1[N+](=O)[O-]`, the Potency is reported as “inactive”.
With `O=C(NCC1CCCCN1)c1cc(OCC(F)(F)F)ccc1OCC(F)(F)F` (stereo not given) the Potency was “inactive”.
With `CC/C=C(\C(=O)N[C@@H]1C(=O)N2C(C(=O)OCOC(=O)C(C)(C)C)=C(COC(N)=O)CS[C@H]12)c1csc(N)n1` the Potency was “inactive”.
With `CC(C)=CCC/C(C)=C/C=O` the Potency was “inactive”.
In the case of `C[n+]1ccn(CCO)c1`, the Potency is reported as “inactive”.
In the case of `CCCOC(=O)NCCCN(C)C`, the Potency is reported as “inactive”.
For `NC1CCCCC1N` (stereo not given), the Potency was “inactive”.
For `O=C(O)C1=NN(c2ccc(S(=O)(=O)O)cc2)C(=O)C1`, the Potency was “inactive”.
With `Cc1cc(C)cc(O)c1` the Potency was “inactive”.
With `Oc1ccc(Cc2ccccc2O)cc1` the Potency was “inactive”.
In the case of `CCc1cccc(O)c1`, the Potency is reported as “inactive”.
In the case of `CS(=O)(=O)c1ccc(Cl)cc1`, the Potency is reported as “inactive”.
In the case of `NC(=O)NC(N)=O`, the Potency is reported as “inactive”.
With `CC(=O)C(C)C` the Potency was “inactive”.
In the case of `Cc1cc(C)c(O)c(C)c1`, the Potency is reported as “inactive”.
In the case of `Cc1ccc(Cl)cc1`, the Potency is reported as “inactive”.
